The whole screen tested about 52,000 compounds, of which about 4,300 (8.3%) were called active. The entries come from a sample that favours actives as a whole. A number with no mark means an inactive call. No stated cut-off is given here; in the data, active means survival mostly below about 52% (no sharp cut-off); inactive means mostly above about 56%.

This assay deals with DeltatarO mutant. In words: S. aureus survival, RN4220 and DeltatarO strains – OD600, teichoic acid synthesis inhibitors, primary screen (AID 463173). The following applies: S. aureus RN4220 wild type/DeltatarO growth, OD600, 18 h, active compounds read low, screened at 18.75 µg/mL (by protocol).
Consider `CCOc1ccc(NC(=O)Nc2ccc3snnc3c2)cc1`, for which the survival was 110%.

Consider `COc1ccc(CNC(=O)COCc2cc(-c3cccs3)on2)cc1`, for which the survival is 107%.

Consider `COc1cc(C2CC(=O)c3cnc(N4CCN(CCO)CC4)nc3C2)cc(OC)c1OC` (stereo unspecified), for which the survival is 92%.

As to `COc1ccc(NC(=O)Nc2nnc(N(C)C3CCCCC3)s2)c(OC)c1`, the survival was 70%.

`COC(=O)c1ccc([C@H]2Nc3ccc(S(=O)(=O)Nc4ccc(C)cc4)cc3[C@H]3C=CC[C@H]32)cc1`: the survival was 60%.

As for `CCN(CCCNC(=O)c1cc2cc3ccc(OC)cc3nc2s1)c1ccccc1`, the survival is 97%.

Regarding `Cc1cc(C)c(NC(=O)Cn2cnc3c(oc4ccccc43)c2=O)c(C)c1`, the survival was 69%.

For the molecule `COc1cc(CN(C(=O)c2ccc(C)cc2)c2ccccn2)cc(OC)c1OC`, the survival was 78%.

Regarding `CN(C)CCNc1ccc(Cl)nn1`, the survival is 96%.

Regarding `CC(C)(C)c1ccc(CSC2=Nc3ccccc3C3=NC(CC(=O)NCc4cccs4)C(=O)N23)cc1` (stereo unspecified), the survival was 68%.

Turning to `Cc1ccc(C)c(NC(=O)CCc2c(C)n(C)c3cc(-c4ccccc4C)nn3c2=O)c1`, the survival is 63%.

In the case of `N#Cc1cc(C#N)c(SCC(N)=O)nc1N`, the survival was 72%.

On to `CC1CCCN(c2ncnc3c2nnn3C)C1` (stereo unspecified), for which the survival was 75%.

For `CCOC(=O)Cn1c(=O)n(-c2ccccc2OC)c2nc(-c3ccccc3)nc(C(N)=O)c21`, the survival is -1% (active).

On to `Cc1ccc(NC(=O)CN2CCCN(Cc3cc(C)ccc3C)S2(=O)=O)c(Cl)c1`, for which the survival was 81%.

As for `O=C(O)c1cccnc1SCc1cccc(Cl)c1`, the survival was 79%.

For the molecule `CC(=O)c1ccc(NC(=O)CCc2c(C)nc3cc(-c4ccc(Cl)cc4)nn3c2C)cc1`, the survival was 47%.

Turning to `CCC(=O)Nc1nnc(S(=O)(=O)N2CCc3ccccc32)s1`, the survival is 76%.

In the case of `COc1cc(OC)cc(C(=O)Oc2c(Sc3ccccc3)c(C)nn2C(C)(C)C)c1`, the survival was 43% (active).

For `CC(=O)Nc1nc(-c2cccs2)nc2c1c(=O)oc1ccccc12`, the survival was 92%.

Regarding `O=C(Nc1ccccc1C(=O)OCc1cc(=O)n2ccsc2n1)c1ccccc1Cl`, the survival was 60%.

In the case of `O=C(NCCc1ccccc1)c1cnc2sc(N3CCOCC3)nn2c1=O`, the survival was 100%.

With `CCOC(=O)c1cc(-c2ccccc2)n(CCC(=O)NCCc2cccc(C)c2)c1C`, the survival is 58%.

Regarding `COc1cc2ccccc2cc1C(=O)Nc1ccc2oc(-c3ccc(F)cc3)nc2c1`, the survival is 43% (active).

Take `Cc1cc(=O)n(Cc2ccc(Cl)cc2)c2c1c(C)nn2-c1ccccc1`: the survival is 126%.

For `CCN(CC)CCCNC(=O)CN1C(=O)COc2ccc(S(=O)(=O)N3CCC(C)CC3)cc21`, the survival was 101%.

`O=C(Nc1ccccc1C(F)(F)F)c1ccc2oc(=O)c(S(=O)(=O)c3ccc(F)cc3)cc2c1`: the survival was 89%.

As for `CC(C)OCCCn1c(SCc2ccccc2C#N)nc2c(sc3ccccc32)c1=O`, the survival is 87%.

On to `CCc1ccc(Nc2nc3ccccc3nc2NS(=O)(=O)c2ccccc2)cc1`, for which the survival is 28% (active).

`CCOC(=O)c1c(Oc2ccc(C(=O)OC)cc2)nnc(-c2ccccc2)c1-c1ccccc1`: the survival is 74%.

Turning to `Cc1cc(C)cc(Nc2nc3ccccc3nc2-n2nc(C)cc2C)c1`, the survival is 23% (active).

For `Cc1cccc(-n2c(SCC(N)=O)nc3ccccc3c2=O)c1`, the survival is 90%.

In the case of `Cc1ccc(Cl)cc1NC(=O)CSCc1cnn(-c2ccccc2)c1-n1cccc1`, the survival is 70%.

With `Cc1ccc(Cl)cc1N1CCN(CCCNC(=O)c2ccc3nc(N4CCCCC4)sc3c2)CC1`, the survival was 77%.

For `CCCCN1C(=O)c2[nH]nc(-c3ccccc3O)c2C1c1ccc(OCc2ccccc2)cc1` (stereo unspecified), the survival is 43% (active).

Consider `Cc1ccc(O)c(-c2ccnc3cc(-c4ccc(Cl)cc4)nn23)c1`, for which the survival is 86%.

Take `Clc1ccc(CNc2ncnc3onc(-c4ccc(Cl)cc4)c23)cc1`: the survival is 133%.

`Cc1ccc(NC(=O)C2CCN(C(=O)c3cnn(-c4ccccc4)c3-n3cccc3)CC2)cc1`: the survival was 93%.

In the case of `CCOC(=O)CC(NC(=O)CCc1c(C)nc2cc(-c3ccccc3)nn2c1C)c1ccc(C)cc1` (stereo unspecified), the survival was 109%.

As to `COc1ccc(Nc2nc(N)nc(N)c2S(=O)(=O)c2ccccc2)cc1`, the survival is 78%.

For `Cc1ccc2c(c1)N(CC(=O)N(Cc1cccnc1)C1CCCC1)C(=O)C(C)O2` (stereo unspecified), the survival is 97%.

In the case of `COc1ccc(N(Cc2cccs2)C(=O)COc2ccc(C(C)C)cc2)cc1`, the survival is 80%.

In the case of `CCCC(=O)C1=C(c2ccc(C)cc2)N(C(=O)CCC)n2cnnc2S1`, the survival was 130%.

For the molecule `Cc1cc(C)c(NC(=O)Cn2nnc(-c3ccccc3)n2)c(C)c1`, the survival is 63%.

Take `CCOc1ccc(C(=O)Nc2ccc(S(=O)(=O)N3CCOCC3)cc2)cc1OCC`: the survival is 72%.

Turning to `CCCC1N=C2c3ccccc3N=C(SCC(=O)NCCc3ccc(Cl)cc3)N2C1=O` (stereo unspecified), the survival was 93%.

For `O=c1c2oc3ccccc3c2n(Cc2ccc(Cl)cc2)c(=O)n1Cc1ccc2c(c1)OCO2`, the survival was 66%.

In the case of `CCCSc1ncc(Cl)c(C(=O)Nc2c(C(=O)c3ccc(F)cc3)oc3ccccc23)n1`, the survival is 44% (active).

Consider `Cc1cc(C)c(-c2n[nH]c3c2C(c2ccccc2F)N(CCO)C3=O)c(O)c1` (stereo unspecified), for which the survival is 77%.

As for `CC(C)CCNC(=O)c1cc(-c2ccc(Br)s2)nc2ccccc12`, the survival was 81%.

`O=C(NCCc1ccccc1)c1cnn(-c2ccc(F)cc2)c1-n1cccc1`: the survival is 58%.

`O=C(Cc1cccs1)NC1CC(=O)N(c2ccc(F)cc2)C1` (stereo unspecified): the survival is 99%.

Regarding `O=C(CCn1c(=O)c2cccn2c2ccc(F)cc21)NCCc1ccc(Cl)cc1`, the survival was 50%.

Turning to `COc1cccc2cc(-c3cn4c(n3)sc3cc(F)ccc34)c(=O)oc12`, the survival was 60%.

Turning to `CN(C)c1ccc(NC(=O)Cn2c(SCc3ccccc3F)nc3cccnc32)cc1`, the survival was 124%.

`CCOc1ccc(NS(=O)(=O)c2ccc3[nH]cc(C(=O)N4CCCC4)c(=O)c3c2)cc1`: the survival is 85%.

In the case of `CCOc1ccc(CN2CCN(Cc3ccc4c(c3)c3ccccc3n4CC)CC2)cc1`, the survival was 0% (active).

On to `CCn1c(C(=O)N2CCC(C(=O)N3CCN(c4cc(C)ccc4C)CC3)CC2)cc2sccc21`, for which the survival was 51%.

Turning to `COc1ccc(-c2cc(C(F)(F)F)nc(NCc3ccc(F)cc3)n2)cc1`, the survival is 1% (active).

As to `Cc1cccc(OCCSc2nc3ccccc3n2CC(=O)N2CCOCC2)c1`, the survival is 44% (active).

As to `COc1ccc(-c2csc(N(CC(C)C)C(=O)c3cccs3)n2)cc1`, the survival is 76%.

As for `Cn1cc(C(=O)NCc2ccccc2)c(=O)c2cc(S(=O)(=O)N3CCCCCC3)ccc21`, the survival is 118%.

`Cn1nc(-c2ccc(OCC(=O)Nc3cccc(C(F)(F)F)c3)cc2)c2ccccc2c1=O`: the survival is 78%.

Consider `O=C(c1cnn(-c2ccc(F)cc2)c1-n1cccc1)N1CCN(c2cccc(Cl)c2)CC1`, for which the survival was 70%.

Turning to `CCOc1ccc(NC2SC(=O)N(Cc3ccccc3)C2=O)cc1` (stereo unspecified), the survival was 42% (active).

For the molecule `Cc1cccc(OCC(=O)Nc2nc3c(s2)CC(C(C)(C)C)CC3)c1C` (stereo unspecified), the survival is 105%.

Take `Cc1c(NC(=O)c2cc(-c3cccc(Cl)c3)on2)c(=O)n(-c2ccccc2)n1C`: the survival was 55%.

For `COc1ccc(OC)c(CCNC(=O)c2cnn(-c3ccccc3)c2C2CCN(C(=O)OC(C)(C)C)CC2)c1`, the survival was 73%.

As to `COC(=O)/C(C#N)=C/c1ccc(-c2ccccc2)o1`, the survival was 75%.

In the case of `CCOc1ccc(NC(=O)CSc2ccc3ccccc3n2)cc1`, the survival was 67%.

With `O=C(Nc1nnc(S(=O)(=O)N2CCCCCC2)s1)c1ccc(Cl)cc1`, the survival is 62%.

As to `COc1ccccc1CNC(=O)CCn1cnc2ccccc2c1=O`, the survival was -5% (active).

In the case of `CCc1nnc(NC(=O)c2nc(SCc3ccc(F)cc3)ncc2Cl)s1`, the survival was 29% (active).

As to `COc1ccccc1NC(=O)COC(=O)CC(C)(C)CC1=NS(=O)(=O)c2ccccc2N1`, the survival was -1% (active).

Consider `Cc1ccc(-c2nnc(SC(C)C)n2-c2ccccc2)cc1`, for which the survival was 100%.

For `CCc1ccc2[nH]c(=O)c(CNC3CCCC3)cc2c1`, the survival was 86%.

As to `Cc1ccc(-c2nc3ncccc3o2)cc1NC(=O)c1cccc(OCC(C)C)c1`, the survival is 42% (active).

As to `CC(=O)Nc1nonc1-c1nnc(SCc2ccccc2F)n1C`, the survival was 46%.

As for `Cc1ccc(N2CCN(S(=O)(=O)c3ccc4[nH]c5c(c4c3)CCCCC5)CC2)c(C)c1`, the survival was 102%.

For the molecule `CCC(Cc1ccccc1)NC(=O)CN1C(=O)COc2ccc(S(=O)(=O)N3CCCCCC3)cc21` (stereo unspecified), the survival was 113%.

As for `CC(C)(C)c1ccc(C(=O)NCC(c2ccco2)S(=O)(=O)c2ccccc2)cc1` (stereo unspecified), the survival is 101%.

For `COc1ccc(-c2nc(-c3ccccc3)c(-c3ccccc3)[nH]2)cc1Br`, the survival is 59%.

`Cc1nc(C)c(CCNS(=O)(=O)c2ccc(F)cc2)s1`: the survival was 119%.

As for `Cc1ccc(S(=O)(=O)Nc2c(C)nc3nc(C)[nH]n3c2=O)c(C)c1`, the survival is 117%.

Regarding `CCN1CCN(c2ncc3c(n2)CCN(Cc2cc(F)cc(F)c2)C3)CC1`, the survival was 90%.

In the case of `N#CCC(c1ccccc1)c1ccc2c(c1)OCO2` (stereo unspecified), the survival was 92%.

Consider `O=C(CSc1nccn1Cc1ccc(Cl)cc1)NC1CCCC1`, for which the survival is 83%.

Consider `CCCOC(=O)c1ccc2c(c1)C(=O)N(c1ccccc1)C2=O`, for which the survival is 78%.

Regarding `CCS(=O)(=O)c1ncc(Cl)c(C(=O)N(Cc2ccccc2)c2ccc(OC)cc2)n1`, the survival was 36% (active).

As for `c1cn(CCCNc2ncnc3sc4c(c23)CCCCC4)cn1`, the survival is 65%.

As to `CCOc1ccc2nc(NC(=O)c3nc(SC(C)C)ncc3Cl)sc2c1`, the survival is 41% (active).

The values above are taken from PubChem BioAssay AID463173 (ICCB-Longwood Screening Facility, Harvard Medical School, 2010).
